# Measurements published in PubChem BioAssay (EPA / NIEHS).
# Results filed as inconclusive are left out. Active and inactive are the calls of the source. Rule for the calls: active = hit-call score of the fitted dose curve at least 0.9, where 1 is the maximum; inconclusive = response in the unintended direction; inactive = score below 0.9.
# Tests used:
# [1] = Tanguay_ZF_120hpf_SNOU_legacy: (Legacy) Oregon State University Tanguay Lab 120 Hour Post-fertilization zebrafish Assay for Snout Malformation (AID 2283637)
# Method in brief: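 Dechorionated zebrafish, individually housed from 6 hpf in covered, sealed wells at 28C with 0.64% DMSO vehicle, were examined at 120 hpf for snout malformation. Responses were binary and analysed positive-direction relative to DMSO.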
# [2] = Tanguay_ZF_120hpf_JAW_legacy: (Legacy) Oregon State University Tanguay Lab 120 Hour Post-fertilization zebrafish Assay for Jaw Malformation (AID 2283638);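 for AC50: active means more embryos with jaw malformation than DMSO controls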
# Method in brief: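 Dechorionated Tropical 5D wild-type zebrafish embryos, one per well, exposed statically from 6 hpf to 120 hpf at 28C in 0.64% DMSO. Jaw malformation was scored by brightfield microscopy as present or absent. It was not scored in dead embryos.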
# [3] = Tanguay_ZF_120hpf_PE_legacy: (Legacy) Oregon State University Tanguay Lab 120 Hour Post-fertilization zebrafish Assay for Pericardial Edema (AID 2283640);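 for AC50: potency for increased incidence of pericardial edema versus DMSO baseline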
# Method in brief: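 Tropical 5D wild-type zebrafish embryos were statically exposed until 120 hpf at 28C, with 0.64% DMSO final. Pericardial edema was scored by brightfield as present or absent; endpoints were not scored in dead embryos.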
# [4] = Tanguay_ZF_120hpf_BRAI_legacy: (Legacy) Oregon State University Tanguay Lab 120 Hour Post-fertilization zebrafish Assay for Brain Malformation (AID 2283641)
# Method in brief: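 Tropical 5D wild-type zebrafish embryos exposed statically until 120 hpf at 28C, 0.64% DMSO final, sealed and dark. Brain malformation scored present/absent by brightfield at 120 hpf; dead embryos excluded. Trimethyltin chloride 5uM positive control.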
# [5] = Tanguay_ZF_120hpf_PFIN_legacy: (Legacy) Oregon State University Tanguay Lab 120 Hour Post-fertilization zebrafish Assay for Pectoral Fin Malformation (AID 2283648);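 note: each larva judged yes or no for fin defect by brightfield with dead larvae skipped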
# Method in brief: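 Scoring of pectoral fin malformation was binary, made at 120 hpf on larvae exposed statically from 6 hpf after enzymatic chorion removal. Activity was fitted upward relative to DMSO controls at 0.64% (vol/vol).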
# [6] = Tanguay_ZF_120hpf_CFIN_legacy: (Legacy) Oregon State University Tanguay Lab 120 Hour Post-fertilization zebrafish Assay for Caudal Fin Malformation (AID 2283649)
# Method in brief: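 Dechorionated Tropical 5D wild-type embryos, one per well from 6 hpf, static exposure to 120 hpf at 28C in 0.64% DMSO. Caudal fin malformation scored by brightfield as present/absent; not scored in dead embryos.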
# [7] = Tanguay_ZF_120hpf_PIG_legacy: (Legacy) Oregon State University Tanguay Lab 120 Hour Post-fertilization zebrafish Assay for Pigmentation Malformation (AID 2283650)
# Method in brief: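 Endpoint is incidence of abnormal pigmentation at 120 hpf in dechorionated 5D zebrafish exposed singly from 6 hpf at 28C, DMSO vehicle at 0.64%. Embryos dying by 24 or 120 hpf are excluded from scoring.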
# [8] = Tanguay_ZF_120hpf_CIRC_legacy: (Legacy) Oregon State University Tanguay Lab 120 Hour Post-fertilization zebrafish Assay for Circulatory Malformation (AID 2283651)
# Method in brief: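 Static exposure, 6–120 hpf, 28C, sealed and dark; one dechorionated 5D embryo/well; DMSO 0.64% v/v final. Binary circulation endpoint by brightfield; dead embryos not scored.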
# [9] = Tanguay_ZF_120hpf_SOMI_legacy: (Legacy) Oregon State University Tanguay Lab 120 Hour Post-fertilization zebrafish Assay for Somite Malformation (AID 2283647)
# Method in brief: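 Dechorionated Tropical 5D wild-type zebrafish embryos, one per well from 6 hpf, statically exposed at 28C to 120 hpf in 0.64% DMSO; somite malformation scored present/absent by brightfield; trimethyltin 5 uM positive control; dead embryos not scored.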
smiles,measurement,setting,value
O=C(O)C(F)(F)C(F)(F)C(F)(F)C(F)(F)C(F)(F)F,outcome,[1],inactive
same,outcome,[2],inactive
same,outcome,[3],inactive
same,outcome,[4],inactive
same,outcome,[5],inactive
same,outcome,[6],inactive
same,outcome,[7],inactive
same,outcome,[8],inactive
CC1=C2C[C@H]3[C@@H](CC=C4C[C@@H](O)CC[C@@]43C)[C@@H]2CC[C@]12O[C@@H]1C[C@H](C)CN[C@H]1[C@H]2C,AC50,[2],25.9 µM (active)
same,AC50,[3],20.2 µM (active)
same,outcome,[4],inactive
same,outcome,[9],inactive
same,AC50,[5],21.8 µM (active)
same,AC50,[6],16.6 µM (active)
same,AC50,[7],20 µM (active)
same,outcome,[8],inactive
Nc1ccc(-c2ccc(N)cc2)cc1,outcome,[1],inactive
same,outcome,[2],inactive
same,outcome,[3],inactive
same,outcome,[4],inactive
same,outcome,[9],inactive
same,outcome,[5],inactive
same,outcome,[6],inactive
same,outcome,[8],inactive
ClC1=C(Cl)[C@]2(Cl)[C@@H]3[C@H]4C[C@H]([C@@H]5O[C@H]45)[C@@H]3[C@@]1(Cl)C2(Cl)Cl,outcome,[2],inactive
same,AC50,[3],39 µM (active)
same,AC50,[4],66.7 µM (active)
same,AC50,[9],65.6 µM (active)
same,outcome,[5],inactive
same,AC50,[6],66.1 µM (active)
same,outcome,[8],inactive
CCSC(=O)N(CC)C1CCCCC1,outcome,[2],inactive
same,outcome,[4],inactive
same,outcome,[9],inactive
same,outcome,[5],inactive
same,outcome,[6],inactive
same,outcome,[7],inactive
same,outcome,[8],inactive
CC#Cc1cc(C)nc(Nc2ccccc2)n1,outcome,[2],inactive
same,outcome,[4],inactive
same,outcome,[9],inactive
same,outcome,[5],inactive
same,outcome,[6],inactive
same,outcome,[7],inactive
same,outcome,[8],inactive
Cc1cc(O)ccc1Cl,outcome,[2],inactive
same,outcome,[3],inactive
same,outcome,[5],inactive
same,outcome,[6],inactive
same,outcome,[7],inactive
same,outcome,[8],inactive
Clc1ccc(C(Cl)(Cl)Cl)cc1,outcome,[2],inactive
same,outcome,[3],inactive
same,outcome,[9],inactive
same,outcome,[7],inactive
NS(=O)(=O)C(F)(F)C(F)(F)C(F)(F)C(F)(F)C(F)(F)C(F)(F)C(F)(F)C(F)(F)F,outcome,[2],inactive
same,outcome,[3],inactive
same,outcome,[4],inactive
same,outcome,[9],inactive
same,outcome,[5],inactive
same,AC50,[6],4.88 µM (active)
same,outcome,[7],inactive
same,outcome,[8],inactive
Nn1cnnc1,outcome,[2],inactive
same,outcome,[3],inactive
same,outcome,[4],inactive
same,outcome,[9],inactive
same,outcome,[5],inactive
same,outcome,[6],inactive
same,outcome,[8],inactive
O=S(=O)(O)C(F)(F)C(F)(F)C(F)(F)C(F)(F)C(F)(F)C(F)(F)F,outcome,[2],inactive
same,AC50,[4],14.9 µM (active)
same,outcome,[9],inactive
same,outcome,[5],inactive
same,outcome,[7],inactive
same,outcome,[8],inactive
C1CC2OC2CC1C1CO1 (centres undefined),outcome,[2],inactive
same,outcome,[9],inactive
same,outcome,[5],inactive
same,outcome,[6],inactive
same,outcome,[7],inactive
same,outcome,[8],inactive
O=C(NC(=O)c1c(F)cccc1F)Nc1cc(Cl)c(OC(F)(F)C(F)F)c(Cl)c1,outcome,[2],inactive
same,outcome,[3],inactive
same,outcome,[4],inactive
same,outcome,[9],inactive
same,outcome,[5],inactive
same,outcome,[6],inactive
same,outcome,[8],inactive
CCCCCCOC(=O)c1ccccc1C(=O)OCCCCCC,outcome,[2],inactive
same,outcome,[3],inactive
same,outcome,[4],inactive
same,outcome,[9],inactive
same,outcome,[5],inactive
same,outcome,[7],inactive
same,outcome,[8],inactive
c1ccc(-c2ccccc2)cc1,outcome,[2],inactive
same,outcome,[3],inactive
same,outcome,[9],inactive
same,outcome,[5],inactive
same,outcome,[7],inactive
C[C@]12CCC(=O)C=C1CC[C@@H]1[C@@H]2CC[C@@]2(C)[C@H]1CC[C@]2(C)O,outcome,[2],inactive
same,outcome,[4],inactive
same,outcome,[9],inactive
same,outcome,[6],inactive
same,outcome,[7],inactive
same,outcome,[8],inactive
CO/C=C(/C(=O)OC)c1ccccc1COc1cccc(C(F)(F)F)n1,AC50,[2],2.66 µM (active)
same,AC50,[3],2.43 µM (active)
same,AC50,[4],3.77 µM (active)
same,AC50,[9],18.1 µM (active)
same,AC50,[5],5.66 µM (active)
same,AC50,[6],9.15 µM (active)
same,AC50,[7],19.7 µM (active)
same,AC50,[8],9.76 µM (active)
Oc1ccc(C(c2ccc(O)cc2)(C(F)(F)F)C(F)(F)F)cc1,AC50,[2],54.7 µM (active)
same,AC50,[3],37.7 µM (active)
same,outcome,[4],inactive
same,AC50,[5],53.3 µM (active)
same,AC50,[6],54 µM (active)
same,AC50,[7],56.9 µM (active)
same,outcome,[8],inactive
COS(=O)(=O)OC,outcome,[2],inactive
same,outcome,[3],inactive
same,outcome,[9],inactive
same,outcome,[5],inactive
same,outcome,[7],inactive
same,outcome,[8],inactive
CCCCCCCCCC[N+](C)(C)CCCCCCCCCC,outcome,[2],inactive
same,outcome,[3],inactive
same,outcome,[4],inactive
same,outcome,[5],inactive
same,outcome,[6],inactive
same,outcome,[8],inactive
O=C(NC(=O)c1cc(F)c(F)cc1Cl)Nc1cc(F)ccc1N1CCC(C(=O)O)CC1,outcome,[2],inactive
same,outcome,[3],inactive
same,outcome,[9],inactive
same,outcome,[5],inactive
same,outcome,[6],inactive
same,outcome,[7],inactive
same,outcome,[8],inactive
O=NN(c1ccccc1)c1ccccc1,outcome,[2],inactive
same,outcome,[3],inactive
same,outcome,[4],inactive
same,outcome,[9],inactive
same,outcome,[5],inactive
same,outcome,[7],inactive
same,outcome,[8],inactive
CCC(C)c1cc([N+](=O)[O-])cc([N+](=O)[O-])c1O (centres undefined),outcome,[2],inactive
same,outcome,[3],inactive
same,outcome,[4],inactive
same,outcome,[9],inactive
same,outcome,[5],inactive
same,outcome,[6],inactive
same,outcome,[7],inactive
same,outcome,[8],inactive
CCOP(=S)(OCC)SCSC(C)(C)C,outcome,[3],inactive
same,outcome,[4],inactive
same,outcome,[9],inactive
same,outcome,[5],inactive
same,outcome,[7],inactive
same,outcome,[8],inactive
C[C@]12CCC(=O)C=C1CC[C@@H]1[C@@H]2CC[C@]2(C)C(=O)CC[C@@H]12,AC50,[2],38.3 µM (active)
same,AC50,[3],36.3 µM (active)
same,AC50,[4],49.8 µM (active)
same,outcome,[9],inactive
same,AC50,[5],35.1 µM (active)
same,AC50,[6],40.4 µM (active)
same,AC50,[7],43.9 µM (active)
same,outcome,[8],inactive
CCC(=O)O[C@H]1CC[C@H]2[C@@H]3CCC4=CC(=O)CC[C@]4(C)[C@H]3CC[C@]12C,outcome,[2],inactive
same,outcome,[3],inactive
same,outcome,[4],inactive
same,outcome,[9],inactive
same,outcome,[5],inactive
same,outcome,[6],inactive
same,outcome,[7],inactive
same,outcome,[8],inactive
CC(C)C(=O)OCC(C)(C)C(OC(=O)C(C)C)C(C)C (centres undefined),AC50,[2],41.6 µM (active)
same,AC50,[3],28.8 µM (active)
same,outcome,[4],inactive
same,outcome,[9],inactive
same,outcome,[6],inactive
same,outcome,[7],inactive
same,outcome,[8],inactive
Oc1ccc(Cl)cc1Cl,outcome,[2],inactive
same,outcome,[3],inactive
same,outcome,[9],inactive
same,outcome,[5],inactive
same,outcome,[6],inactive
same,outcome,[7],inactive
Cc1ccccc1O,outcome,[2],inactive
same,outcome,[3],inactive
same,outcome,[4],inactive
same,outcome,[9],inactive
same,outcome,[5],inactive
same,outcome,[6],inactive
same,outcome,[7],inactive
same,outcome,[8],inactive
O=C(O)C(F)(F)C(F)(F)C(F)(F)C(F)(F)C(F)(F)C(F)(F)C(F)(F)C(F)(F)C(F)(F)F,outcome,[2],inactive
same,outcome,[4],inactive
same,outcome,[9],inactive
same,outcome,[6],inactive
same,outcome,[7],inactive
same,outcome,[8],inactive
CC(C)(O)C(=O)Nc1ccc([N+](=O)[O-])c(C(F)(F)F)c1,AC50,[2],23.1 µM (active)
same,AC50,[3],23.2 µM (active)
same,outcome,[4],inactive
same,outcome,[9],inactive
same,outcome,[5],inactive
same,outcome,[7],inactive
same,outcome,[8],inactive
ClC1=C(Cl)[C@]2(Cl)[C@@H]3[C@@H]4C[C@@H]([C@H]5O[C@@H]45)[C@@H]3[C@@]1(Cl)C2(Cl)Cl,outcome,[3],inactive
same,outcome,[4],inactive
same,outcome,[9],inactive
same,outcome,[6],inactive
CCNc1nc(NC(C)C)nc(SC)n1,outcome,[2],inactive
same,outcome,[3],inactive
same,outcome,[4],inactive
same,outcome,[9],inactive
same,outcome,[5],inactive
same,outcome,[6],inactive
same,outcome,[7],inactive
same,outcome,[8],inactive
c1cc2ccc3cccc4ccc(c1)c2c34,outcome,[3],inactive
same,outcome,[4],inactive
same,outcome,[6],inactive
same,outcome,[7],inactive
same,outcome,[8],inactive
CC(C)(c1ccccc1)c1ccc(O)cc1,outcome,[3],inactive
same,outcome,[9],inactive
same,outcome,[6],inactive
same,outcome,[7],inactive
same,outcome,[8],inactive
